Source: PubChem BioAssay
YjeE inh: inhibitors of E. coli YjeE (TsaE). purified YjeE enzyme, qHTS inhibition assay. Potency, µM. actives 0.05% (n = 71,000). AID 605. P0AF67
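Fluorescence polarization of a BODIPY Texas Red–ADP probe (2 uM) bound to purified YjeE (10 uM) was read after 15 min room-temperature incubation with compounds. Loss of polarization marks inhibitors; ADP serves as titrated control.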
BRCT PPI red: inhibitors of human BRCA1 BRCT-phosphoprotein interaction (red fluorophore); BRCT-phosphopeptide binding, red fluorescence polarization; actives 0.03% (n = 75,000); P38398; Potency, µM (highest dose often 76.9 µM), actives largely listed as inhibitors
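Fluorescence polarization: 100 nM His-tagged BRCA1 BRCT with 100 nM TAMRA-labelled phospho-BACH1 decapeptide, phosphate buffer pH 7.3 with 150 mM NaCl, DTT, 0.01% Tween 20; 12 min RT. Binding inhibition seen as FP decrease.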
HEK293 cAMP cs: raises cAMP in parental HEK293 cells, TSHR agonist counter-screen; Potency, µM (top dose mostly 57.1 µM), actives largely listed as activators; AID 938; parental HEK293 CNG cAMP sensor, membrane potential fluorescence; actives 2.5% (n = 73,000); note: nearly all actives have a fitted effect of over 55% in size
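Counterscreen for endogenous-receptor signalling: CNG-channel HEK 293 cells report cAMP rise by membrane depolarization. After 60 min dye equilibration with 100 uM RO 20-1724, compounds incubated 30 min before bottom-read fluorescence at 590 nm.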
BRCT inh green: inhibitors of human BRCA1 BRCT-phosphoprotein interaction (green fluorophore) | BRCA1 BRCT-phosphopeptide binding, green fluorescence polarization | Potency, µM (doses to about 76.9 µM), usual class: inhibitors | P38398 | actives 0.05% (n = 75,000)
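Compounds were incubated for 12 min at room temperature with a complex of 100 nM fluorescein-tagged pBACH1 decapeptide and 250 nM His-tagged BRCT protein. Buffer was phosphate pH 7.3 with EDTA, DTT and Tween 20. Disruption of binding lowers the polarization signal.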
Pol III holo inh: DNA polymerase III holoenzyme inhibition; reconstituted DNA polymerase III holoenzyme replication, biochemical; Potency, µM (doses to about 57.1 µM); actives 0.25% (n = 71,000)
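Reconstituted *E. coli* holoenzyme (0.35 nM Pol III, 1 nM beta, 154 nM SSB, 2 nM primase) was preincubated with compound for 15 min at RT. Synthesis on 1.4 nM ssM13Gori ran 35 min, then was stopped with PicoGreen/EDTA and read as dsDNA fluorescence.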
TSHR ag: TSH receptor (human) agonism | actives 0.48% (n = 73,000) | HEK293-CNG-TSHR cells (CNG channel as cAMP sensor), membrane potential dye, cAMP | P16473 | Potency, µM (highest dose often 57.1 µM), usual class: activators | AID 926; active = well fitted activation curve with a large enough effect in the main read-out, with a control signal flat, not every such curve was filed as active; inconclusive = small, poorly fitted or top-dose-only effect, or a change in a side signal; inactive = no such curve, though single readings can be large or run the other way; reference of the percent scale not stated here;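 note: the control signal comes from parental cells without the receptor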
Target sequence (P16473 whole entry, looked up): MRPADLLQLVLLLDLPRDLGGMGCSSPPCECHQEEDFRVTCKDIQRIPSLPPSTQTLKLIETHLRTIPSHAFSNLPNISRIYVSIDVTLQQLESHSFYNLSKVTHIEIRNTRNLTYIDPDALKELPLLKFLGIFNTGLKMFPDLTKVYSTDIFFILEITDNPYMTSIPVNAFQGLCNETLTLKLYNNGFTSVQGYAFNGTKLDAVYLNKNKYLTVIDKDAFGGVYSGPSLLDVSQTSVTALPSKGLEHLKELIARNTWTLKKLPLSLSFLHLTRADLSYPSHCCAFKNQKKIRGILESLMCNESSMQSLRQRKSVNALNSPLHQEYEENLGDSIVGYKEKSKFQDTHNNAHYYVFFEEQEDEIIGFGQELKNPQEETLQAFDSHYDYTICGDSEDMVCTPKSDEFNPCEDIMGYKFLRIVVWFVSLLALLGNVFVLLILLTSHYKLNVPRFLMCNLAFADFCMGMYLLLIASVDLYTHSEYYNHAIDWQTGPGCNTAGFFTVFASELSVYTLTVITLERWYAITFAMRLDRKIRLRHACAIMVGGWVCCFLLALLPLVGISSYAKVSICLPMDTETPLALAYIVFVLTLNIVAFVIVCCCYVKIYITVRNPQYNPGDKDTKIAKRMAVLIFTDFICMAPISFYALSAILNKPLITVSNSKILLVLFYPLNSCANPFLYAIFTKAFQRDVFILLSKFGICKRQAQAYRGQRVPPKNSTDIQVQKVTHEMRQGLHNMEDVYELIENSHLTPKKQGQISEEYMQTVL
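HEK 293 cells stably expressing TSHR and a cAMP-gated CNG channel; parental CNG-only cells as counterscreen. Cells preloaded 60 min with membrane potential dye plus 100 uM RO 20-1724, then compound 30 min; fluorescence read at 590 nm.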
Each line names hits and unclear results; the compound was inactive in the other large screens; ! = a repeat was not active. Sampled rows, rich in hits. Any-hit rate of the full collection: about 3.2%. Unless noted, calls come from the whole dose curve; as a rule, active = well fitted curve in the direction sought with a large enough effect; inconclusive = small, poorly fitted or top-dose-only effect, or another doubt; inactive = no such curve, though single readings can be large; an effect the other way counts as inactive or inconclusive.

C=CC1=C(C)C2=Cc3c(C=C)c(C)c4[n]3[Sn+2][n]3c(c(C)c(CCC(=O)O)c3=CC3=NC(=C4)C(C)=C3CCC(=O)O)=CC1=N2	YjeE inh 79µM, BRCT PPI red inconclusive, Pol III holo inh 40µM
Oc1cnc2ccccc2c1CN1CCOCC1	none
Cc1cccc(CNc2ncnc3ccc(-c4ccoc4)cc23)c1	HEK293 cAMP cs 32µM, TSHR ag inconclusive
CCOc1ccc(Br)cc1/C=N/O	HEK293 cAMP cs 4µM, TSHR ag inconclusive
COC(=O)c1ccc(C(/C=C/[C@@H](C)C(=O)N(C)Cc2ccccc2)NC(=O)OCc2ccccc2)cc1 (some centres not stated)	HEK293 cAMP cs inconclusive, TSHR ag inconclusive
Cc1ccc2c(CC(=O)Nc3c(C)n(C)n(-c4ccccc4)c3=O)coc2c1	none
COCn1c(-c2ccc(OC)c(OC)c2)nc2ccccc21	none
Cc1ccccc1-c1ccc2ncnc(NCc3cccs3)c2c1	YjeE inh inconclusive, HEK293 cAMP cs 4µM, Pol III holo inh inconclusive, TSHR ag inconclusive
Cc1nc2cnc(Oc3ccccc3)nc2n(CCc2ccccc2)c1=O	HEK293 cAMP cs 1.6µM, TSHR ag inconclusive
COC(=O)[C@@]1(Cc2ccc(OC)cc2)[C@H]2c3cc(C(=O)N4CCCC4)n(CCN4CCOCC4)c3C[C@H]2CN1C(=O)c1ccccc1	HEK293 cAMP cs 20µM, TSHR ag inconclusive
Cc1cccc(NC(=O)c2cnc3sccn3c2=O)c1C	none
CCc1ccc(OC(=O)c2ccn(CC)n2)cc1	none
CCCCC(CC)COC(=O)c1ccccc1C(=O)O (configuration not stated)	none
Cc1cc(C)n(-c2ncnc3c2oc2ccccc23)n1	none
CCCS(=O)(=O)N1CCC(C(=O)NCCCOC(C)C)CC1	none
O=C(Nc1nccs1)c1c(O)c2cccc3c2n(c1=O)CCC3	HEK293 cAMP cs 1.3µM, TSHR ag inconclusive
COC(=O)c1ccccc1NC(=O)C1CC(c2ccccc2O)=NO1 (configuration not stated)	HEK293 cAMP cs inconclusive, TSHR ag inconclusive
COC(=O)c1ccccc1NC(=O)c1cnn2c(C(F)F)cc(C3CC3)nc12	HEK293 cAMP cs 16µM, TSHR ag inconclusive
COc1ccc(Oc2ncc3nc(C)c(=O)n(Cc4cccs4)c3n2)cc1	HEK293 cAMP cs inconclusive, TSHR ag inconclusive
COc1ccc(C2c3c(-c4cc(Cl)c(C)cc4O)n[nH]c3C(=O)N2Cc2cccnc2)cc1OC (configuration not stated)	TSHR ag 7.9µM
COc1ccc(-n2cnnc2SCC(=O)c2cc(C)n(Cc3cccs3)c2C)cc1	HEK293 cAMP cs 25µM, TSHR ag inconclusive
COc1cccc(OC)c1OCCNC[C@@H]1COc2ccccc2O1	HEK293 cAMP cs 32µM, TSHR ag inconclusive
Cc1[nH]c2ccccc2c1C(=O)CN1CCSCC1	none
CC(C)(C)n1nnnc1C(c1cccs1)N(Cc1ccccc1)Cc1cccnc1 (configuration not stated)	HEK293 cAMP cs 15.8µM, TSHR ag inconclusive
O=C(O)c1cc(-c2ccncc2)nc2ccccc12	none
CCN(CC)C(=O)c1sc2nc(-c3ccc(OC)cc3)cn2c1C	HEK293 cAMP cs 16µM, TSHR ag inconclusive
CC(C)NC(=O)c1cc(-c2ccco2)on1	HEK293 cAMP cs inconclusive, TSHR ag inconclusive
Cc1cc(C)n(-c2nnc(C)n2/N=C/c2cc(Br)ccc2OCc2ccccc2)n1	HEK293 cAMP cs 3.16µM, TSHR ag inconclusive
O=C(c1cccc2c1-c1ccccc1/C2=N/O)N1CCCCC1	HEK293 cAMP cs 12.6µM, TSHR ag inconclusive
CCn1c(CC(=O)Nc2ccccc2)nnc1SCC(=O)Nc1ccccc1C(=O)OC	none
CCn1c(COc2cccc(OC)c2)nnc1SCC(=O)Nc1ccccc1C(=O)OC	HEK293 cAMP cs 16µM, TSHR ag inconclusive
COc1cccc2c(=O)n(CC(=O)NC3CCCC3)ccc12	TSHR ag 1.3µM
Cc1ccc(NC(=O)CN(c2cc(C)cc(C)c2)S(=O)(=O)c2c(C)noc2C)nc1	HEK293 cAMP cs 20µM, TSHR ag inconclusive
O=C(O)C1C2C=CC(C2)C1C(=O)NCc1ccc2c(c1)OCO2 (configuration not stated)	none
COc1cccc(Cn2c(=O)c(C)nc3cnc(Oc4cccc(Cl)c4)nc32)c1	HEK293 cAMP cs inconclusive, TSHR ag inconclusive
Cc1ccc(C)c(N2C(=O)CC(N3CCN(Cc4ccc5c(c4)OCO5)CC3)C2=O)c1 (configuration not stated)	none
Cc1nc2cnc(Oc3cccc(Cl)c3)nc2n(CCc2ccccc2)c1=O	HEK293 cAMP cs 3.2µM, TSHR ag inconclusive
Cc1occc1-c1nnc(SCC(=O)Nc2ccccc2-c2ccccc2)n1C	none
CCOC(=O)C1CCCN(C(=O)c2cnn3c(C(F)F)cc(-c4ccc(C)cc4)nc23)C1 (configuration not stated)	HEK293 cAMP cs 7.94µM, TSHR ag inconclusive
CCN(CC)S(=O)(=O)c1cccc(-c2nnc(SCCOc3ccc(Cl)cc3)o2)c1	HEK293 cAMP cs inconclusive, TSHR ag inconclusive
COC(=O)[C@@]1(Cc2ccc(F)cc2)[C@H]2c3cc(C(=O)N4CCCC4)n(Cc4ccc(C)c(F)c4F)c3C[C@H]2CN1C(=O)c1ccccc1	HEK293 cAMP cs inconclusive, TSHR ag inconclusive
Cc1nc(NC(C)c2ccccc2)c2oc3ccccc3c2n1 (configuration not stated)	HEK293 cAMP cs 16µM, Pol III holo inh inconclusive, TSHR ag inconclusive
CCN(Cc1ccccc1)C(c1ccncc1)c1nnnn1C(C)(C)C (configuration not stated)	HEK293 cAMP cs inconclusive, TSHR ag inconclusive
Cc1cc(C)n(-c2nc3ccccc3nc2N2CCOCC2)n1	none
COc1ccc(CCn2c(-c3ccco3)nc3nc4ccccc4nc32)cc1	none
COCCn1c(C(=O)N2CCCC2)cc2c1C[C@H]1CN(C(=O)c3ccccc3)[C@@](Cc3ccc(OC)cc3)(C(=O)OC)[C@@H]21	HEK293 cAMP cs inconclusive, TSHR ag inconclusive
Cc1nnc(SCC(=O)c2c(N)n(C)c(=O)n(C)c2=O)[nH]c1=O	none
c1cncc(CNc2ncnc3ccc(-c4ccoc4)cc23)c1	none
OCC1OC(/C=C\c2ccccc2)C=CC1Oc1ccc2c(c1)OCO2 (configuration not stated)	HEK293 cAMP cs 3.98µM, TSHR ag inconclusive (no result: YjeE inh, Pol III holo inh)
CCOC(=O)NC(NC(=O)OCC)C(=O)c1ccc(F)cc1	none
Cc1cc2oc(=O)cc(CN3CCN(Cc4ccccc4)CC3)c2cc1Cl	none
Nc1ccc(O)c(C(=O)O)c1	BRCT PPI red inconclusive, Pol III holo inh 16µM!
COc1ccc(C(=O)n2c(-c3ccco3)nc3ccccc32)cc1	HEK293 cAMP cs 25µM, TSHR ag inconclusive
